High-throughput results from PubChem BioAssay.
An excerpt weighted towards active compounds, which were near 9.3% of everything screened.
SMN2 splice up – enhancers of SMN2 splice variant expression; Potency, µM (doses to about 46.1 µM), without a hit: at the top dose activity change, positive = activation, usual class: activators; AID 1458; 210,000 tested, 2.8% active; HEK293 SMN2-luciferase splicing reporter, luminescence, 30-36 h; also: % of control where 0% means no effect; nearly all actives have a fitted effect of over 55% in size
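HEK293 cells carry an SMN2 minigene-luciferase reporter in which exon 7 inclusion puts luciferase in frame. Cells were seeded at 2000 cells/well, attached for 10-12 hours, then exposed to compounds for 30-36 hours at 37C before ONE-Glo luminescence.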
FLuc counter – inhibits or activates purified firefly luciferase, miR-21 counter-screen. P08659. purified FLuc, Km substrates, luminescence inhibition. Potency, µM (highest dose often 57.5 µM), without a hit: top-dose activity change, negative = inhibition, hits mostly inhibitors. 360,000 tested, 6.9% active;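 also: plate controls were vehicle for no effect and reference inhibitor for full effect; nearly all actives have a fitted effect of over 55% in size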
Target sequence (P08659 whole entry, looked up): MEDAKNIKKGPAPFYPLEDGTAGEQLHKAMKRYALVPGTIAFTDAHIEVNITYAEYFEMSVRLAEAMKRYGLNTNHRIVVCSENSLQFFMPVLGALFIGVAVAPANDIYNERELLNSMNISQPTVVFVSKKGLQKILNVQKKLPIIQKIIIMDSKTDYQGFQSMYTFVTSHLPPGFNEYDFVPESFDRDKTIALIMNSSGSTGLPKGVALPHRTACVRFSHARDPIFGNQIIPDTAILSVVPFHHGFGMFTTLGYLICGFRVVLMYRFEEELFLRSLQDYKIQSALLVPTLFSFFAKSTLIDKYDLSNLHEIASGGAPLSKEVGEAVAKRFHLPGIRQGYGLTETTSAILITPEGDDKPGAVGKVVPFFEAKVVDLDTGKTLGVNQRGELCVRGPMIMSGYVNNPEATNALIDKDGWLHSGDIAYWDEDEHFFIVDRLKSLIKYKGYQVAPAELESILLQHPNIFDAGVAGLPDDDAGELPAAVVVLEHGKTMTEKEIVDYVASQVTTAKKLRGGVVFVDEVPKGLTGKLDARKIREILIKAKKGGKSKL
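Purified P. pyralis luciferase, 10 nM final, with Km-level 10 uM D-luciferin and 10 uM ATP in 50 mM Tris acetate pH 7.5, 10 mM Mg acetate, 0.01% Tween-20, 0.05% BSA; 6-point qHTS titration about 60 µM downward; luminescence read.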
Rab9 prom act – activates the Rab9 promoter. Huh7 Rab9 promoter-luciferase reporter, luminescence, 24 h. Potency, µM (titrated, usually from 9.22 µM), for the others: top-dose activation, negative = inhibition, hits mostly activators. 320,000 tested, 2.8% active. AID 485297; also: % of control where 0% means no effect; nearly all actives have a fitted effect of over 60% in size
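Luciferase signal after 10 min detection reagent at ambient indicates Rab9 promoter upregulation; stably transfected Huh7 cells were treated 24 h with compound in DMSO at 37 °C, 5% CO2.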
NPC1 promoter act – activates the NPC1 promoter; Huh7 NPC1 promoter luciferase reporter, 24 h; Potency, µM (series often up to 9.22 µM), inactives show at the top dose activation, usual class: activators; 320,000 tested, 2.4% active; AID 485313; also: % of control where 0% means no effect; nearly all actives have a fitted effect of over 60% in size
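Luciferase expression driven by the NPC1 promoter was measured in stably transfected Huh7 cells after a 24 h compound incubation, using a luciferase reagent and a luminescence read.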
ELG1 genotoxic – genotoxicity induction in ELG1-luciferase HEK293T cells; Potency, µM (doses to about 46 µM), for inactives: top-dose activity change, positive = activation, actives largely listed as activators; 330,000 tested, 1.3% active; AID 504466; HEK293T ELG1-luciferase reporter, luminescence, 16 h; also: % of control where 0% means no effect; nearly all actives have a fitted effect of over 60% in size
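Genotoxicity was scored as increased ELG1-luciferase reporter signal, measured by ONE-Glo luminescence (30 min, room temperature). Compound or vehicle exposure of the HEK293T reporter cells lasted 16 hr at 37°C.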
ELG1 DNA repair – inhibitors of ELG1-dependent DNA repair in HEK293T cells | HEK293T ELG1-luciferase reporter, luminescence, 16 h; DNA damage induced by 5-fluorouridine | Potency, µM (top dose mostly 46.1 µM), for inactives: top-dose activity change, negative = inhibition, actives largely listed as inhibitors | 330,000 tested, 2.3% active; also: % is scaled to controls: 0 for no effect and ±100 for the full control effect; nearly all actives have a fitted effect of over 55% in size
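5-Fluorouridine DNA damage + compound/DMSO, 2,000 cells/well, 16 h, 37 °C/5% CO2. ONE-Glo, 30 min RT, luminescence. Readout = decrease in reporter signal.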
* marks the source's active call; other numbers are inactive results; ? = inconclusive; nt = no result given; [ ] = remark or other dose. Calls follow the shape of the dose curve; as a rule, active = well fitted curve in the direction sought with a large enough effect; inconclusive = small, poorly fitted or top-dose-only effect, or another doubt; inactive = no such curve, though single readings can be large; an effect the other way counts as inactive or inconclusive. Potency is read from the fitted curve at half-maximal effect.

SMILES	SMN2 splice up	FLuc counter	Rab9 prom act	NPC1 promoter act	ELG1 genotoxic	ELG1 DNA repair
O=c1cc(-c2ccccc2Cl)oc2c([N+](=O)[O-])c(O)cc(O)c12	29%	-19%	-4%	15%	-16%	3.7µM*
Cc1cccc(-c2noc(-c3ccc(Cl)cc3[N+](=O)[O-])n2)c1	?	1.5µM*	2.5µM*	0.71µM*	?	?
O=C(c1cnn2c(C(F)(F)F)cc(-c3cccs3)nc12)N1CCN(C(c2ccccc2)c2ccccc2)CC1	-17%	2%	-2%	-8%	-3%	5.8µM*
O=C(CSc1nnc2ccccn12)N1CCc2ccccc2C1	26%	?	27%	?	?	?
CCn1c(CN2CCCCC2)nc2cc(NC(=O)c3cccc([N+](=O)[O-])c3)ccc21	nt	-1%	nt	nt	nt	nt
CC(C)(C)c1ccc(C(=O)NCc2cccnc2)cc1	6%	?	-18%	22%	?	?
Cc1c(NC(=S)NC(=O)c2cc3ccccc3o2)cccc1C(=O)O	nt	?	1.8µM*	4µM*	-2%	?
COc1cc(-c2nc3sccn3c2Nc2cccc(C)c2)ccc1O	23%	?	nt	nt	nt	nt
COc1ccc(-c2noc(-c3ccc(N4CCCC4)c([N+](=O)[O-])c3)n2)cc1OC	nt	-17%	nt	nt	nt	nt
Cc1ccc(-n2ncc3c(NCCCN4CCOCC4)ncnc32)c(C)c1	-8%	-1%	-7%	1%	-2%	-4%
O=C(Nc1ccc2c(c1)OCO2)c1ccc2c(c1)OCO2	5µM*	2.1µM*	0.56µM*	0.79µM*	?	?
O=C(CSc1nnc2ccccn12)N1CCc2ccccc21	13µM*	13µM*	3.2µM*	2.8µM*	?	?
O=C(Nc1nnc(-c2ccncc2)o1)c1ccccc1	21%	?	11%	9%	3%	-4%
O=C(Nc1cccc(NC(=O)c2ccco2)c1)c1ccc2c(c1)OCCO2	20%	9.5µM*	13%	4%	0%	12%
O=C(Cn1c(SCc2ccccc2F)nc2cccnc21)Nc1ccc(F)c(Cl)c1	nt	27µM*	nt	nt	nt	nt
Cc1cnc(C(=O)Nc2ccc(C(C)C)cc2)cn1	10µM*	8.5µM*	1.3µM*	3.5µM*	?	?
Cc1noc(C)c1CSc1nc2ccccc2[nH]1	6%	-2%	0%	-2%	?	13%
O=C(Nc1ccc(CN2CCOCC2)cc1)c1cccc(F)c1	13µM*	9.5µM*	2.8µM*	2.8µM*	16µM*	?
O=C(CN1C(=O)NC2(CCCCCCC2)C1=O)Nc1c(Cl)cccc1Cl	nt	nt	nt	nt	-1%	8%
Cc1ccn2cc(-c3ccc4c(c3)NC(=O)CO4)nc2c1	5.6µM*	2.4µM*	0.56µM*	1.3µM*	?	?
O=C(Nc1nc(-c2ccccc2)ns1)c1ccncc1	nt	11µM*	28%	24%	1%	27%
Cc1cccc(NC(=S)NC(=O)c2cccs2)n1	10%	?	?	?	10%	?
CCOc1ccc(-n2nc(CO)c(C(=O)NCc3cccs3)n2)cc1	-10%	19µM*	nt	nt	nt	nt
COc1ccc(C2Nc3ccccc3C(=O)N2Cc2ccco2)cc1COc1ccccc1F (configuration not stated)	-7%	6%	-3%	-1%	-3%	18µM*
CCC(C)Nc1nc(-c2cccc(OC)c2O)nc2ccccc12 (configuration not stated)	0%	-6%	0%	-7%	-2%	18%
SMILES	SMN2 splice up	FLuc counter	Rab9 prom act	NPC1 promoter act	ELG1 genotoxic	ELG1 DNA repair
COc1ccc(CN(C)CC(=O)Nc2sc3c(c2C#N)CCC3)cc1OC	-57%	5%	-4%	-10%	-3%	?
CSc1cccc(NC(=S)N(CCCN2CCCC(C)C2)Cc2cccs2)c1 (configuration not stated)	-17%	0%	-1%	-3%	-5%	-4%
Cc1c(C)n(Cc2ccccc2)c2ncnc(N)c12	-21%	-1%	-9%	-1%	-9%	16µM*
COc1ccc(-c2c(C#N)c(N)nc(Sc3ccc(Cl)cc3)c2C#N)cc1	nt	0%	-6%	-12%	4%	?
NCCC[C@@H](CC(=O)N[C@@H]1CCNC[C@H]1C(=O)N[C@H](CC(=O)N[C@@H](CCC(=O)O)CC(=O)O)Cc1ccccc1)NC(=O)C[C@H](CO)NC(=O)[C@@H]1CNCC[C@H]1N	8%	nt	nt	nt	nt	nt
CCOc1ccc(-c2nnc(NC(=O)Cc3ccc(OC)cc3)o2)cc1	nt	?	8%	10%	5%	4%
CCC1(c2ccc(F)cc2)NC(=O)N(CC(=O)N2CCN(S(=O)(=O)c3ccc(C)cc3)CC2)C1=O (configuration not stated)	nt	4%	-2%	0%	-8%	-6%
Cc1cc(N2CCCCC2)nc2ccc(NC(=O)CCC(=O)N3CCN(c4ccccc4)CC3)cc12	6%	9.5µM*	nt	nt	nt	nt
CC(=O)c1cccc(NC(=O)Nc2cccs2)c1	15%	19µM*	10%	15%	-20%	-27%
Clc1ccc(C[n+]2csc3ccccc32)cc1	-3%	6.7µM*	-7%	0%	0%	?
CCOc1ccc(-c2cc(C(=O)OC)[nH]n2)cc1	nt	9.5µM*	2.2µM*	3.2µM*	?	?
CCOC(=O)C12CC1/C(=N\O)c1ccccc1O2 (configuration not stated)	-9%	nt	nt	nt	nt	nt
O=C(Cc1ccccc1)NC1CC(=O)N(c2ccccc2)C1 (configuration not stated)	nt	-4%	nt	nt	nt	nt
CCCCSC(=O)Nc1ccccc1	7%	17µM*	7%	-1%	?	?
CCC(Sc1nc2cc(OC)c(OC)cc2c(=O)n1CCc1ccc(S(N)(=O)=O)cc1)C(=O)NCCOC (configuration not stated)	-3%	2%	2%	-4%	-4%	?
C=CCn1cccc(C(=O)Nc2ccc(SC)cc2)c1=O	nt	12µM*	4µM*	?	7%	?
Brc1ccc(-c2ncc3ccccn23)cc1	nt	13µM*	3.2µM*	3.2µM*	?	?
O=C(COc1ccc(Br)cc1)Nc1ccc(C(=O)OC2CCCCC2)cc1	-3%	-2%	nt	nt	nt	nt
CCCCNC(=O)Nc1nc2ccccc2s1	11µM*	11µM*	1.4µM*	2.5µM*	?	?
COc1ccc(-c2cc(C(=O)Nc3ccccc3)on2)cc1	?	0.54µM*	3%	0%	?	?
